± gives the standard deviation.
Key:
Test in all cases: peptide microarray binding signal (635 nm), min-max normalized on array (fraction of array maximum); higher = stronger binding
[1] = biological target: T1, HaloTag-ATRX ADD domain (163-292)
T1 chain: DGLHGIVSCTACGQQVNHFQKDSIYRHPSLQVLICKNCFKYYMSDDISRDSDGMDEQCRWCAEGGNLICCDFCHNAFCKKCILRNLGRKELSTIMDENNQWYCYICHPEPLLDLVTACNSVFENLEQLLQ
In short: (§1)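 Within each library, mean intensities of triplicate spots were min-max scaled to give the binding signal. The spots were histone 13-mer peptide–cellulose conjugates on nitrocellulose with a Cy3 tracer, blocked overnight at 4°C. They were then probed for 1 h at 4°C using biotin-labelled HaloTag reader fusions (10 nM to 1 μM) with streptavidin-Alexa Fluor 647 or rabbit histone antibodies (1:10,000 to 1:2,000) with anti-rabbit Alexa 647, and scanned at 635 nm for signal and 532 nm for misprints on an Axon GenePix 4000B.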

[2] = biological target: HaloTag-ING2 PHD (mouse Ing2 200-280)
In short: as §1

[3] = biological target: anti-H3K4me3 antibody ab8580
In short: as §1

[4] = biological target: anti-H3K9me3 antibody ab8898
In short: as §1

[5] = peptide region: H4 8-19, peptide modifications: H4K8ac H4K12ac, binder concentration: 1:2,000 dilution
[6] = peptide region: H4 8-19, peptide modifications: H4K8ac H4K12ac, binder concentration: 1:10,000 dilution
[7] = peptide region: H4 8-19, peptide modifications: H4K8ac H4K12ac H4K16ac, binder concentration: 1:2,000 dilution
[8] = peptide region: H4 1-13, peptide modifications: H4S1ph H4R3cit, binder concentration: 1:2,000 dilution
[9] = peptide region: H4 1-13, peptide modifications: H4S1ph H4R3cit, binder concentration: 1:10,000 dilution
[10] = peptide region: H4 1-13, peptide modifications: H4S1ph H4K12ac, binder concentration: 1:2,000 dilution
[11] = peptide region: H4 1-13, peptide modifications: H4S1ph H4K12ac, binder concentration: 1:10,000 dilution
[12] = peptide region: H4 1-13, peptide modifications: H4S1ph H4R3me2a, binder concentration: 1:2,000 dilution
[13] = peptide region: H4 1-13, peptide modifications: H4S1ph H4R3me2a, binder concentration: 1:10,000 dilution

## KGLGKGGAKRHRK [H4 8-19 Kac G L G Kac G G A K R H R K]
[1]; peptide region: H4 8-19, peptide modifications: H4K8ac H4K12ac, binder concentration: 50 nM
  peptide microarray binding signal: 0.000251 ± 1.2e-05
[1]; peptide region: H4 8-19, peptide modifications: H4K8ac H4K12ac, binder concentration: 500 nM
  peptide microarray binding signal: 0.000143 ± 2.7e-06
[2]; peptide region: H4 8-19, peptide modifications: H4K8ac H4K12ac, binder concentration: 10 nM
  peptide microarray binding signal: 0.00567 ± 0.0013
[2]; peptide region: H4 8-19, peptide modifications: H4K8ac H4K12ac, binder concentration: 100 nM
  peptide microarray binding signal: 0.000496
[3]; [5]
  peptide microarray binding signal: 0.000113
[3]; [6]
  peptide microarray binding signal: 0.00165 ± 0.00042
[4]; [5]
  peptide microarray binding signal: 6.04e-05 ± 6.8e-07
[4]; [6]
  peptide microarray binding signal: 5.77e-05 ± 6.6e-07

## KGLGKGGAKRHRK [H4 8-19 Kac G L G Kac G G A Kac R H R K]
[1]; peptide region: H4 8-19, peptide modifications: H4K8ac H4K12ac H4K16ac, binder concentration: 500 nM
  peptide microarray binding signal: 0.000476 ± 4.9e-06
[2]; peptide region: H4 8-19, peptide modifications: H4K8ac H4K12ac H4K16ac, binder concentration: 100 nM
  peptide microarray binding signal: 7.09e-05 ± 1.5e-06
[3]; [7]
  peptide microarray binding signal: 1.89e-05 ± 2.2e-07
[4]; [7]
  peptide microarray binding signal: 3.02e-05 ± 3.4e-07

## SGRGKGGKGLGKG [H4 1-13 Sph G Rcit G K G G K G L G K G]
[1]; peptide region: H4 1-13, peptide modifications: H4S1ph H4R3cit, binder concentration: 50 nM
  peptide microarray binding signal: 0.00335 ± 0.00024
[1]; peptide region: H4 1-13, peptide modifications: H4S1ph H4R3cit, binder concentration: 500 nM
  peptide microarray binding signal: 0.00524 ± 0.00019
[2]; peptide region: H4 1-13, peptide modifications: H4S1ph H4R3cit, binder concentration: 10 nM
  peptide microarray binding signal: 0.00281 ± 4.1e-05
[2]; peptide region: H4 1-13, peptide modifications: H4S1ph H4R3cit, binder concentration: 100 nM
  peptide microarray binding signal: 0.00418 ± 0.0002
[3]; [8]
  peptide microarray binding signal: 0.000378 ± 3.9e-06
[3]; [9]
  peptide microarray binding signal: 0.000685 ± 7.2e-06
[4]; [8]
  peptide microarray binding signal: 0.000136
[4]; [9]
  peptide microarray binding signal: 0.00121 ± 0.00012

## SGRGKGGKGLGKG [H4 1-13 Sph G R G K G G K G L G Kac G]
[1]; peptide region: H4 1-13, peptide modifications: H4S1ph H4K12ac, binder concentration: 50 nM
  peptide microarray binding signal: 0.00392 ± 0.00035
[1]; peptide region: H4 1-13, peptide modifications: H4S1ph H4K12ac, binder concentration: 500 nM
  peptide microarray binding signal: 0.0105 ± 0.00038
[2]; peptide region: H4 1-13, peptide modifications: H4S1ph H4K12ac, binder concentration: 10 nM
  peptide microarray binding signal: 0.00269 ± 6.6e-05
[2]; peptide region: H4 1-13, peptide modifications: H4S1ph H4K12ac, binder concentration: 100 nM
  peptide microarray binding signal: 0.00893 ± 0.00049
[3]; [10]
  peptide microarray binding signal: 0.000378 ± 1e-05
[3]; [11]
  peptide microarray binding signal: 0.000742 ± 1.3e-05
[4]; [10]
  peptide microarray binding signal: 0.000649 ± 0.00018
[4]; [11]
  peptide microarray binding signal: 0.00075 ± 7.9e-06

## SGRGKGGKGLGKG [H4 1-13 Sph G Rme2a G K G G K G L G K G]
[1]; peptide region: H4 1-13, peptide modifications: H4S1ph H4R3me2a, binder concentration: 50 nM
  peptide microarray binding signal: 0.00605 ± 0.001
[1]; peptide region: H4 1-13, peptide modifications: H4S1ph H4R3me2a, binder concentration: 500 nM
  peptide microarray binding signal: 0.0165 ± 0.0018
[2]; peptide region: H4 1-13, peptide modifications: H4S1ph H4R3me2a, binder concentration: 10 nM
  peptide microarray binding signal: 0.00334 ± 4.8e-05
[2]; peptide region: H4 1-13, peptide modifications: H4S1ph H4R3me2a, binder concentration: 100 nM
  peptide microarray binding signal: 0.00794 ± 0.0014
[3]; [12]
  peptide microarray binding signal: 0.00225 ± 0.00023
[3]; [13]
  peptide microarray binding signal: 0.00194 ± 6.3e-05
[4]; [12]
  peptide microarray binding signal: 0.000982 ± 4.2e-05
[4]; [13]
  peptide microarray binding signal: 0.00104 ± 1.1e-05
